High-throughput results: PubChem BioAssay, several laboratories
This is a sample that favours compounds with a hit; in the whole collection about 5.4% have one here.
CSC inhib – cancer stem cell viability inhibitors, primary screen, luminescence; cancer stem cell-like cells viability; inhibition, % at 7.5 µM; 300,000 tested, 1.1% active; AID 2717, 2010; in the data active = inhibition above about 75%; inconclusive = no clear call, values can overlap the other calls; tested in HMLE shEcad cells
PP1 inh – PP1-alpha phosphatase inhibitors, primary screen, counter-screen for PP5 inhibitor project, biochemical, fluorescence, OMFP substrate, single point; Serine/threonine-protein phosphatase PP1-alpha catalytic subunit (Homo sapiens), P62136; purified PP1alpha; inhibition, % at 6.7 µM; 320,000 tested, 0.9% active; AID 2235, 2010;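 active = inhibition above the mean inhibition of all tested compounds plus 3 SD, computed separately for each screening campaign, cut at about 15% in these data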
Target sequence (P62136 whole entry, looked up): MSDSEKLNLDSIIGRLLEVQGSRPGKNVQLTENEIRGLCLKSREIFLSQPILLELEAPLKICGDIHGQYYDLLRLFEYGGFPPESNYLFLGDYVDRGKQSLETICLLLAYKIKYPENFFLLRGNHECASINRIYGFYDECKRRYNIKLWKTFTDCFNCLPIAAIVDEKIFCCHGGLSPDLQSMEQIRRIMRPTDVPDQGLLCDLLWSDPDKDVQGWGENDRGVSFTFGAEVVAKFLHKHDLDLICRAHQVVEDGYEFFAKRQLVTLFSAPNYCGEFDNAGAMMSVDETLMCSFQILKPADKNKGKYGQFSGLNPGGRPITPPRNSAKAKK
Calb FLC – C. albicans growth inhibition with fluconazole, primary screen, CaCi-2 strain, Alamar Blue fluorescence. 300,000 tested, 0.57% active. growth inhibition, % (no concentration beside the values). AID 1979, 2009. C. albicans CaCi-2 (fluconazole-resistant clinical isolate) + fluconazole, 48 h;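 active = growth inhibition above about 58% in most replicates, limit read from the data, passing the limit was not always enough; inconclusive = exactly half the replicates above a set limit; inactive = most replicates below a set limit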;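 note: all wells also contain fluconazole at 8 µg/ml as a sub-toxic cotreatment; 0% = median of DMSO wells and 100% = median of geldanamycin control wells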
PP5 inh – PP5 phosphatase inhibitors, primary screen, biochemical, fluorescence | Serine/threonine-protein phosphatase 5 (Homo sapiens), P53041 | inhibition, % at 6.7 µM | 320,000 tested, 0.18% active | purified PP5c, OMFP substrate fluorescence;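 active = inhibition above the campaign's mean inhibition across all tested compounds plus 3 SD, cut at about 9.5% in these data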;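 note: 0% = DMSO only and 100% = 100 µM cantharidin control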
ALR H2O2 inh – inhibitors of human ALR sulfhydryl oxidase, primary screen, biochemical, H2O2 detection, HRP-luminol luminescence, single point. 290,000 tested, 3.8% active. FAD-linked sulfhydryl oxidase ALR (Homo sapiens), P55789. purified ALR, DTT oxidation. inhibition, % (test concentration not listed). AID 485317, 2010;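 active = mean replicate inhibition above about 79%, with every replicate also reaching it, limit read from the data; inconclusive = only one of the two criteria met; inactive = mean below limit and not every replicate reaching it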
Target sequence (P55789 whole entry, looked up): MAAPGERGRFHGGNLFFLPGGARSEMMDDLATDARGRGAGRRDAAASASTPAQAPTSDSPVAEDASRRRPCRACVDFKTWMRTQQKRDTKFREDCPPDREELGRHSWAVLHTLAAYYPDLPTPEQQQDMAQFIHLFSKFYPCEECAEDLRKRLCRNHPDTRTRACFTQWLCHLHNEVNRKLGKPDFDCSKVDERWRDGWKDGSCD
Active calls of the source: *; ? = inconclusive; nt = no result shown.

SMILES	CSC inhib	PP1 inh	Calb FLC	PP5 inh	ALR H2O2 inh
Cc1nn(-c2ccccc2)c(C)c1/C=N/NC(=O)CSc1nnc(SCc2ccc(Cl)cc2)s1	14	17*	11	3	-5
COc1cccc(N2C(=O)CC(N3CCc4ccccc43)C2=O)c1 (stereo not given)	-2	0	9	4	90*
CC1=NN(C(N)=S)C(=O)C1N=Nc1c(C)cc(C)cc1C (stereo not given)	-7	17*	-8	1	-5
CN1CCN(c2nc3c(c(=O)n(C)c(=O)n3C)n2Cc2ccccc2Cl)CC1	-5	1	-12	1	3
Cc1cccc(NC(=O)CCC(=O)N/N=C/c2cccnc2)c1	4	-2	6	2	-2
CCOc1ccc(S(=O)(=O)Nc2ccc3c(c2)n(C)c(=O)n3C)cc1	nt	-1	-9	-1	nt
CCOc1ccc(N/N=C(/C#N)C(N)=O)cc1	-1	-4	-16	2	98*
Cc1cc(C)c(C(=O)CSc2n[nH]c(-c3ccncc3)n2)c(C)c1	7	4	9	1	17
Cc1ccc(OCC(O)Cn2c3ccccc3c3ccccc32)cc1 (stereo not given)	?	4	1	3	-8
CCOC(=O)c1ccc(NC(=O)CCc2nc(-c3cccc(C)c3)no2)cc1	6	2	2	4	-1
CCN(CCCNC(=O)CCn1c(=O)[nH]c2ccccc2c1=O)c1ccccc1	-14	4	-2	-1	98*
OCCc1ccc(O)cc1	-14	2	nt	2	22
Cc1cccc(NC(=S)NCc2ccccn2)c1	-16	-1	0	-3	5
N#Cc1c(NC(=O)CSc2n[nH]c(N)n2)oc(-c2ccccc2)c1-c1ccccc1	-8	5	35	7	79*
CSc1nnc(N2C(=O)C(O)=C(C(=O)c3ccco3)C2c2ccccc2)s1 (stereo not given)	-13	3	-6	-1	11
CN1CCN(Cc2c(O)ccc3cc(Br)ccc23)CC1	-36	-5	-1	5	78*
Oc1ccc(Oc2ncc(Cl)cc2Cl)cc1	-2	-2	-3	0	99*
COc1ccc(OC(=O)c2cccc(S(=O)(=O)N3CCCC3)c2)cc1	nt	0	-12	3	12
COc1ccc(-c2nc(CS(=O)CC(=O)NCc3cccnc3)c(C)o2)cc1 (stereo not given)	1	-3	2	1	99*
OCCC#Cc1c(-c2ccsc2)sc2ccccc12	68	0	-2	3	-17
CCc1c(O)nc(SCC(=O)Nc2ccccc2C)[nH]c1=O	-7	0	-3	1	99*
COc1ccccc1C(=O)C1CCCN(C(=O)CSc2ccccn2)C1 (stereo not given)	nt	0	-3	1	nt
Cc1cc2oc(=O)cc(CN3CCCCC3C)c2cc1C(C)C (stereo not given)	-10	3	0	3	4
O=C1c2ccccc2NC(c2cccc([N+](=O)[O-])c2)N1CCc1ccccc1 (stereo not given)	-8	-3	-4	5	-4
COc1ccc(OC)c2c(C)cc(N3CCCCCC3)nc12	1	nt	-19	nt	-62
SMILES	CSC inhib	PP1 inh	Calb FLC	PP5 inh	ALR H2O2 inh
NC(=O)CC(NC(=O)c1ccc(Br)cc1)c1ccc(N2CCCCCCC2)c([N+](=O)[O-])c1 (stereo not given)	131*	7	-1	6	4
CN(C)c1ccc(NC(=O)c2cccc(N3C(=O)C4C5C=CC(C5)C4C3=O)c2)cc1 (stereo not given)	-2	0	26	-1	99*
O=C(O)c1cccc(NS(=O)(=O)c2ccc(NC(=O)c3ccco3)cc2)c1	5	-3	-8	0	-1
O=C(c1csc(Nc2ccccc2Cl)n1)N1CCCC1	-17	-2	9	1	84*
CCn1c(=O)c2cc(C(=O)NCCN3CCOCC3)sc2c2ccccc21	-13	6	-7	4	94*
c1ccc(Nc2cccc(Nc3ccccc3)c2)cc1	-9	1	2	3	98*
Cn1cnc([N+](=O)[O-])c1SCC(O)CN1CCCCC1 (stereo not given)	0	-3	-23	1	-2
COCCNC(=S)N(CCc1c(C)[nH]c2ccc(Cl)cc12)Cc1cccnc1	11	-2	nt	1	28
O=C(Cc1ccccc1)N1CCN=C1SCc1cccc([N+](=O)[O-])c1	1	1	-4	5	98*
Cc1ncc(CSCC(=O)Nc2cc(C(F)(F)F)ccc2Cl)c(CO)c1O	-24	-1	5	1	94*
NC(=O)SCC(=O)Nc1ccc(Cl)cc1	8	-2	4	-3	99*
CNC(=O)NC(=O)COC(=O)CCc1nc(=O)c2ccccc2n1C	-10	1	-9	-1	-1
O=C(CN(c1cccc(Br)c1)S(=O)(=O)c1ccccc1)N/N=C/c1cc([N+](=O)[O-])ccc1O	23	16*	3	3	-2
Oc1ccc(/C=N/NC(=S)NCC2CCCO2)cc1 (stereo not given)	-3	-3	15	2	98*
Cc1[nH]n(C2=NCCS2)c(=O)c1N=Nc1ccccc1	-5	-4	-17	1	92*
Cc1cccnc1NC(=S)Nc1ccc(F)cc1F	-4	0	-10	1	-6
Cc1ccc(C(=O)CSC2=C(C#N)C(c3ccco3)C3=C(CCCC3=O)N2)cc1 (stereo not given)	25	2	29	5	99*
S=C(NCc1ccccc1)N1CCN(Cc2ccc3c(c2)OCO3)CC1	14	2	-43	0	5
COc1ccccc1/C=C1/C(=O)ON=C1C	-8	-2	5	3	98*
Cc1cc(Br)c2c(c1)/C(=C/C(=O)c1cccs1)C(=O)N2	9	2	-3	4	17
CCOC(=O)/C=C1\Nc2ccccc2OC1=O	4	-4	-2	-1	93*
COC(=O)c1ccc(CSc2nc3ccccc3o2)cc1	-12	-4	28	1	19
C#CCOCCOCCOCCNc1nc(N2CCN(C(=O)CCCCCCCCCCNC(=O)[C@H](CCCN=C(N)N)n3cc(C[C@@H](C)CC)nn3)CC2)nc(N2CCN(C(=O)CCCCCCCCCCNC(=O)[C@@H]([C@H](C)CC)n3cc(CCCCCN)nn3)CC2)n1	168*	71*	nt	7	-7
Cc1occc1-c1nnc(SCC(=O)c2ccc3c(c2)OCCO3)n1CC1CCCO1 (stereo not given)	-9	-2	-6	0	23
CC1=CC(=Nc2c(C)n(C)n(-c3ccccc3)c2=O)C=C(C)C1=O	12	-2	-3	-1	99*
